What was measured:
Test in all cases: log2 ratio of Biotin-Ahx-Ub-VS probe labelling (fragment/DMSO); higher = less target engagement (more negative = stronger competition), active = hit call of the paper (q ≤ 0.05, log2 ratio ≤ -1)
Details in all cases: compound concentration: 200 uM; treatment time: 3 h
USP19 = molecular target: T1, USP19 (UniProt O94966)
T1 sequence (whole entry): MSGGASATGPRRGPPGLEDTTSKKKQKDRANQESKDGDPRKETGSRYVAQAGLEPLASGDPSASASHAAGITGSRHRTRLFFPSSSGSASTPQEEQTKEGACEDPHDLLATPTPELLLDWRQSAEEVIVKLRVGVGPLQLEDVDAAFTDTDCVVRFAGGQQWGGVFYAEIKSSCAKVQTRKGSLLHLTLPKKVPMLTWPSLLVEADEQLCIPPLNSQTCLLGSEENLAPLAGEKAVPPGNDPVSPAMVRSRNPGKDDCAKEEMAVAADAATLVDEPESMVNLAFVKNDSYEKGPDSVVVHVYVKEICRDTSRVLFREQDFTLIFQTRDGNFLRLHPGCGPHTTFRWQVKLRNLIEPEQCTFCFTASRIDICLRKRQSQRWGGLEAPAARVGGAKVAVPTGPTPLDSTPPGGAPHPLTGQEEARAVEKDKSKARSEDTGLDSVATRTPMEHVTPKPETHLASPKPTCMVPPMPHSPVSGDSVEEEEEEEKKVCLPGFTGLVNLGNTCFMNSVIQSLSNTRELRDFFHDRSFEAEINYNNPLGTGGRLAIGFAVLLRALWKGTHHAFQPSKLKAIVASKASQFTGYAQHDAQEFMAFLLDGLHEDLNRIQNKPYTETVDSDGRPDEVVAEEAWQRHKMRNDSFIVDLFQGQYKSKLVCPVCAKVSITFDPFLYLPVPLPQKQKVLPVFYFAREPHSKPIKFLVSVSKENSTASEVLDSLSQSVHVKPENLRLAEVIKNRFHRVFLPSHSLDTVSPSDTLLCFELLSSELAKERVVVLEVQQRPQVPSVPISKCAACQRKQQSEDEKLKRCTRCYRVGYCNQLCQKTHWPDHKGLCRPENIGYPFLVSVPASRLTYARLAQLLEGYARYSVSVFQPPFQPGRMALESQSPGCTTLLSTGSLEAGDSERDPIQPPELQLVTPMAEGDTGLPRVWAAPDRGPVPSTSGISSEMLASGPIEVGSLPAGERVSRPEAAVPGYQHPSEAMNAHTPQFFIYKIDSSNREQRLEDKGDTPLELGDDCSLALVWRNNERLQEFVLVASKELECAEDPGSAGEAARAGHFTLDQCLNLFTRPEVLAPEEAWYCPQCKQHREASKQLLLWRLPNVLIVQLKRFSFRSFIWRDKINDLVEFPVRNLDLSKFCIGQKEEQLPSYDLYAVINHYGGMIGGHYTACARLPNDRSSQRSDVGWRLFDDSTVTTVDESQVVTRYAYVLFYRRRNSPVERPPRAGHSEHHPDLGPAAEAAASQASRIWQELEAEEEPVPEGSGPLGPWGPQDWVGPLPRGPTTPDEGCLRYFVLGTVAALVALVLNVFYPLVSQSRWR
In short: (§1)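 Fragment (200 µM) or vehicle was incubated for 3 h with triplicate HEK293T lysate samples of 495 µg, which were then treated with Biotin-Ahx-Ub-VS at 0.5 µM final for 1 h. Labelled DUBs were enriched on NeutrAvidin, digested with LysC and trypsin, and analysed by diaPASEF LC-MS/MS. Values are average log2 fragment/vehicle ratios from an unpaired t-test on global-median-normalised Spectronaut label-free quantities, using proteins with ≥2 unique peptides.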

USP24 = USP24 (UniProt Q9UPU5)
In short: as §1

USP25 = molecular target: T2, USP25 (UniProt Q9UHP3)
T2 sequence (whole entry): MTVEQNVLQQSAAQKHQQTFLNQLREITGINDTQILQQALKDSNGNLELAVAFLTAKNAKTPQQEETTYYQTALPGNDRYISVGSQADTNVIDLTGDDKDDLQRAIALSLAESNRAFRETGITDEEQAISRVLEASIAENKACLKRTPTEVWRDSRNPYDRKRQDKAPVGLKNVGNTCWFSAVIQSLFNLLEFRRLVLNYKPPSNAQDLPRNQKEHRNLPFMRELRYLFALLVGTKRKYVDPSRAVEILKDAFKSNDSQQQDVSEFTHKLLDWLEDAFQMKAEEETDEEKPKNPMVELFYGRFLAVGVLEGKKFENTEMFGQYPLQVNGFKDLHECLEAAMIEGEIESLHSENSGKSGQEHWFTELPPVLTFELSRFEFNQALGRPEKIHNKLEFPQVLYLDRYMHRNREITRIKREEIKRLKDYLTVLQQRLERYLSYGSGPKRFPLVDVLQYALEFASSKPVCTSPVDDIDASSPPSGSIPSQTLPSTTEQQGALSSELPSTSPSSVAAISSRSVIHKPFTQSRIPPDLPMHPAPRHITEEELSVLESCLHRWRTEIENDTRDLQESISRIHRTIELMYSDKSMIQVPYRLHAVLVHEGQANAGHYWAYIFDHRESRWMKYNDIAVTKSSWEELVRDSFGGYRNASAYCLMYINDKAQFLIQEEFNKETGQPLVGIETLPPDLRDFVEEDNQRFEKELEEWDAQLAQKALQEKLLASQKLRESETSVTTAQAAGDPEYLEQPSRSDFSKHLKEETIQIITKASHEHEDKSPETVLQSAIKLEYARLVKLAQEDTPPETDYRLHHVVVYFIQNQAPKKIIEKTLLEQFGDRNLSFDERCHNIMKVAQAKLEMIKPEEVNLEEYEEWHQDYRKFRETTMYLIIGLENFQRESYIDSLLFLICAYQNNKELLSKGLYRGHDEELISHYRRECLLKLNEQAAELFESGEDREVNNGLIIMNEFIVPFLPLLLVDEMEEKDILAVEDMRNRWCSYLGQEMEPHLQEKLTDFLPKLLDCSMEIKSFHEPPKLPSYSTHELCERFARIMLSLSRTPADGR
In short: as §1

USP28 = molecular target: T3, USP28 (UniProt Q96RU2)
T3 sequence (whole entry): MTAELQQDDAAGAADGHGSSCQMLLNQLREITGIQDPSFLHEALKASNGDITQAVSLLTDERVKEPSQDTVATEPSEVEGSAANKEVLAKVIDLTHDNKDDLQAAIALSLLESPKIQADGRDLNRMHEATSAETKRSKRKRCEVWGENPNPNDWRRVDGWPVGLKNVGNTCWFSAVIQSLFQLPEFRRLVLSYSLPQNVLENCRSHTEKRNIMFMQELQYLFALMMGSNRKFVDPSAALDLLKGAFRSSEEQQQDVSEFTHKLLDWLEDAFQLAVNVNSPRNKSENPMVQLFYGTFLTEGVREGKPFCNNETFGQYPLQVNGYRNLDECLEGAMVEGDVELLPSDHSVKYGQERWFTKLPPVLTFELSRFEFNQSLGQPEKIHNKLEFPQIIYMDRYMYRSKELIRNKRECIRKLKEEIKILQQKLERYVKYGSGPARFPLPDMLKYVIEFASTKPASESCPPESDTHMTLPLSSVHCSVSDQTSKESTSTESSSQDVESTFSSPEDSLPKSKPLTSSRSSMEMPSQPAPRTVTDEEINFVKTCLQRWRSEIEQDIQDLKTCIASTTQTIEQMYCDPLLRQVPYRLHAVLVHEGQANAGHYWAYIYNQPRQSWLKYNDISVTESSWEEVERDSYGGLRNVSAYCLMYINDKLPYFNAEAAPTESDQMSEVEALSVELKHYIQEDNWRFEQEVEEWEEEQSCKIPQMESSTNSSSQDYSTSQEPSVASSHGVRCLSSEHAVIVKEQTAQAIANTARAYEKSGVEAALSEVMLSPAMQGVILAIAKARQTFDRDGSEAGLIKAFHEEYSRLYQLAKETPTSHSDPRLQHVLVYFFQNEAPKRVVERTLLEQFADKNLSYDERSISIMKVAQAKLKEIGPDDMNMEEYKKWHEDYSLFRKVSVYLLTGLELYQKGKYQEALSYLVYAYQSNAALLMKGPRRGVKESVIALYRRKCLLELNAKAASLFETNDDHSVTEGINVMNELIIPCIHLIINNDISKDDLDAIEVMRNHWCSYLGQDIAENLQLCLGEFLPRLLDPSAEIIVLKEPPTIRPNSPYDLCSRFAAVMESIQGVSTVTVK
In short: as §1

Measured: log2 ratio of Biotin-Ahx-Ub-VS probe labelling

Chain of USP24 (Q9UPU5 whole entry): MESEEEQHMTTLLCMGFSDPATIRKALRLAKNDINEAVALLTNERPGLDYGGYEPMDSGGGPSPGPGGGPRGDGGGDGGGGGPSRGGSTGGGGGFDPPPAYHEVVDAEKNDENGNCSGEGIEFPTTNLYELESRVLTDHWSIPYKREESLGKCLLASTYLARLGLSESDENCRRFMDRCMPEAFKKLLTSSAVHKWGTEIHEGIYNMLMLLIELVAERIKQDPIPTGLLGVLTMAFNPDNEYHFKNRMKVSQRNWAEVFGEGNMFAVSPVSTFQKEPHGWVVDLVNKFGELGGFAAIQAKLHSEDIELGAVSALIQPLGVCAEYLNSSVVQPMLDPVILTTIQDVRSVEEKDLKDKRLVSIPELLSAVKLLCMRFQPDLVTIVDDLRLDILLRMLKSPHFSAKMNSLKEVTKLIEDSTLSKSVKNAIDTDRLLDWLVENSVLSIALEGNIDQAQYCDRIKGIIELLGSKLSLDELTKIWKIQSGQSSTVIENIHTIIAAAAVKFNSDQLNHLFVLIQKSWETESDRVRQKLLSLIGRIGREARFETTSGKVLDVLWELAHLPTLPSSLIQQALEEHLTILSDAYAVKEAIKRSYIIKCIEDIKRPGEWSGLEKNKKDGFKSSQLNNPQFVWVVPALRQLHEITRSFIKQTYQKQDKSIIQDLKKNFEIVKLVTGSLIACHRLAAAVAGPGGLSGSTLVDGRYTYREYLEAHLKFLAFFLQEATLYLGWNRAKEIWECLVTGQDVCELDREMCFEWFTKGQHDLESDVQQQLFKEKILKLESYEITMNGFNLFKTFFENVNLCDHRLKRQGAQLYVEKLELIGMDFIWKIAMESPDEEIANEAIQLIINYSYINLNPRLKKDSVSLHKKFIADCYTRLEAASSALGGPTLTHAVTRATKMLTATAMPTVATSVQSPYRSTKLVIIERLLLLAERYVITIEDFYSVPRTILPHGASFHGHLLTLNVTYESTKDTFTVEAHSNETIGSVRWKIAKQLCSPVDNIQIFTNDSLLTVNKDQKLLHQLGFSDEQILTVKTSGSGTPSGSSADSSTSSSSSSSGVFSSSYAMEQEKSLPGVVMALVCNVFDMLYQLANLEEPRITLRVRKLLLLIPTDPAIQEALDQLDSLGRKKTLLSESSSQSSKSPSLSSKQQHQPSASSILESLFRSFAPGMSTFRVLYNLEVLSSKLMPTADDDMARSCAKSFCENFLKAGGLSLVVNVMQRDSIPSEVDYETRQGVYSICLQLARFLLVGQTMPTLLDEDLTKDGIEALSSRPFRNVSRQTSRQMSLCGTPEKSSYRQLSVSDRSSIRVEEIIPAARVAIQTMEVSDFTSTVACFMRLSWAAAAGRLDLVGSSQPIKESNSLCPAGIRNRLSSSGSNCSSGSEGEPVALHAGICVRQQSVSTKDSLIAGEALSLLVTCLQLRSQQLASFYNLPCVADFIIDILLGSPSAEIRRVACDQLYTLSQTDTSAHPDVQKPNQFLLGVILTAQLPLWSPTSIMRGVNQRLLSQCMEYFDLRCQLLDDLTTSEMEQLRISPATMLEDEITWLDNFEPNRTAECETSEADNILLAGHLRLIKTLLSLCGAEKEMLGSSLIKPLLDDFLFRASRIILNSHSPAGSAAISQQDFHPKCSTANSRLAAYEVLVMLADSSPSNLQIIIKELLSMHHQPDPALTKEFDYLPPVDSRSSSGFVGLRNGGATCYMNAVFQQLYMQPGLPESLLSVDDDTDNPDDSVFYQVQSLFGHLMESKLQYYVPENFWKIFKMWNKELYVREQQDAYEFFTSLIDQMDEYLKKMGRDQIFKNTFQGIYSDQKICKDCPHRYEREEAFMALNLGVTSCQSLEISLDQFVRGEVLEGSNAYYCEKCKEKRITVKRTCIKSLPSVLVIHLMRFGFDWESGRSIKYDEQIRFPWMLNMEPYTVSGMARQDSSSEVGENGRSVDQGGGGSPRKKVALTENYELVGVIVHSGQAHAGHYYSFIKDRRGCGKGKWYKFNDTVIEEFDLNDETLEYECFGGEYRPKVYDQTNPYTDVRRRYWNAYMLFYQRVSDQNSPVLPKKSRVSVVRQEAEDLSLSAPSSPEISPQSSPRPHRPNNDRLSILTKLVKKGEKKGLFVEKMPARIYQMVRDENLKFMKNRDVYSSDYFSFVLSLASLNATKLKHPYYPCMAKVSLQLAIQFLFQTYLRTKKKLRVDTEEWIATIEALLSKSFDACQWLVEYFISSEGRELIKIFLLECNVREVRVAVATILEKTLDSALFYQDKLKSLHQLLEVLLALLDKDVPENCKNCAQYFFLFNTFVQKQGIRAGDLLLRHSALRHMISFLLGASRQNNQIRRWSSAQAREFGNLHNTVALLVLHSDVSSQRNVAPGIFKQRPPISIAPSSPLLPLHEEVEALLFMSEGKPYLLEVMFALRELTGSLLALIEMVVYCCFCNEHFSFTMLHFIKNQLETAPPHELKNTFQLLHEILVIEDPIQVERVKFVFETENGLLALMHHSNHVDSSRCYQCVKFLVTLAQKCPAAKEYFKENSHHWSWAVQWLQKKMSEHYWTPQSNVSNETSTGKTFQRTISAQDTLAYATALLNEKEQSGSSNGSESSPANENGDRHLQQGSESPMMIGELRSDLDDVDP

O=C(CCl)Nc1ccccc1C(F)(F)F
inactive: USP19 -0.154 | USP24 -0.445 | USP25 -0.713 | USP28 -0.598

Reference: the supplement of paper PMC11732987, “Enantioselective OTUD7B fragment discovery through chemoproteomics screening and high-throughput optimisation” (Communications Chemistry, 2025)
